Rows were chosen to be rich in hits. Some 2.5% of all compounds tested hit in one or more screens of this group.
CRFR2-BP antag = antagonists of CRF-BP/CRF-R2 complex, primary screen, cell-based, HEK293, calcium dye fluorescence, uHTS; inhibition, % at 11.8 µM; 350,000 compounds, 0.59% hits; CRF-induced calcium fluorescence;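 active = inhibition of the ligand-induced calcium signal above about 50% at the single tested concentration, limit read from the data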
iPSC survival up = enhancers of single-cell hiPSC survival, primary screen, ATPlite luminescence. 100% = ROCK inhibitor wells, 0% = DMSO. survival enhancement, % at 20 µM. 360,000 compounds, 0.044% hits. AID 602274, 2012; in the data active = survival enhancement above about 18%;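 note: cells exposed to compounds for 16 hours before the ATP read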
Cardio protect = cardioprotection against H2O2-induced cell death, primary screen, uHTS, H9c2 cells, ATPLite luminescence; AID 588492, 2011; H9c2 cardiomyocytes, H2O2 injury protection, 2 h; protection from H2O2 cell death, % at 20 µM; 360,000 compounds, 0.63% hits;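 active = compounds giving at least 50% protection of heart cells from peroxide-induced death in the single-dose screen, raw or plate-pattern-corrected value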;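 note: 0% = DMSO wells with peroxide and 100% = DMSO wells without peroxide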
CRFR2-BP ag = agonists of CRF-BP/CRF-R2 complex, primary screen, cell-based, HEK293, calcium dye fluorescence, uHTS; calcium dye fluorescence (FLIPR); percent of saturating CRF peptide response; activation, % at 13.2 µM; 350,000 compounds, 0.46% hits;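 active = activation of at least 50%, plus an integration ratio under a set limit after plate pattern correction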;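 note: plate controls were neutral control wells without compound for no effect and CRF at EC100 for full effect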
SKN-1 inh = suppressors of acrylamide-induced Pgst-4::GFP reporter in worms, primary screen, SKN-1 inhibitor project, whole organism, uHTS, GFP/RFP fluorescence ratio, strain VP596; C. elegans VP596 Pgst-4::GFP/RFP ratio, 24 h; inhibition, % at 21.8 µM; 360,000 compounds, 0.49% hits;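 active = interference check ratio from 0.5 to 1.5 plus GFP to RFP signal ratio inhibition reaching or exceeding a fixed threshold, cut at about 30% in these data, passing the limit was not always enough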
H9c2 TAG inh = inhibitors of triacylglycerol accumulation, primary screen, cell-based, uHTS, fluorescence, H9c2. H9c2 cells, Nile Red lipid (TAG) fluorescence; cells loaded with 200 µM oleic acid. inhibition, % at 12.5 µM. 230,000 compounds, 0.66% hits. AID 651582, 2012;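 active = pattern-corrected inhibition of lipid staining of at least 50% with the nuclear-stain viability signal not falling by more than 50%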;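 note: 0% = DMSO wells and 100% = triacsin C control wells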
* = called active by the depositor; . = not tested or not shown.

SMILES	CRFR2-BP antag	iPSC survival up	Cardio protect	CRFR2-BP ag	SKN-1 inh	H9c2 TAG inh
CCN(CC)C(=O)C1=C(C)N(Cc2ccc(OC)cc2)C(=O)C(CC(=O)NC2CCCC2)C1 (stereo unspecified)	6	-1	1	-4	1	3
COc1ccc(/C=N/NC(=O)c2cc(OC)c(OC)c(OC)c2)cc1CN1CCc2cc(OC)c(OC)cc2C1C (stereo unspecified)	8	0	66*	-2	12	33
COc1ccc(/C(C)=N/NC(=O)c2cccc(S(=O)(=O)N3CCCC3)c2)c(O)c1	.	1	70*	.	0	17
CCOC(=O)c1c(-c2cccs2)csc1NC(=O)CN1CC(C)OC(C)C1 (stereo unspecified)	-24	3	13	3	37*	7
O=S1(=O)C=C(Oc2ccc3ccccc3c2)c2ccccc21	-8	-1	-10	1	37*	-71
CCn1cc(C(=O)OCC(=O)NCc2ccc3c(c2)OCO3)c(=O)c2ccc(C)nc21	12	2	-2	-4	35*	8
CCOc1ccccc1NC(=O)Cn1nnc(C(=O)NCc2ccco2)c1N	18	-1	1	0	3	66*
O=c1cc(C(F)(F)F)[nH]c2c(C(F)(F)F)cccc12	33	3	-24	54*	-3	1
Cc1ccc(C(=O)C=Cc2cccc(C)c2)cc1	59*	-5	-11	-1	24	6
COc1ccc(C[C@H]2CN3C(=NC[C@H]3Cc3ccccc3)N2CCNC(=O)c2ccc(C)c(Br)c2)cc1	-5	-5	-34	0	7	128
CCOc1ccc(/C=C/C(=O)c2cc(Br)ccc(=O)c2O)cc1	-26	0	53*	5	0	.
CC1(Cc2cccc(C(F)(F)F)c2)C(=O)Nc2ccc(-c3ccc(F)c(Cl)c3)cc21 (stereo unspecified)	.	-2	-11	.	40*	16
Cc1ccc(N2CCN(C(=O)CCc3nc4ccccc4[nH]3)CC2)c(C)c1	-10	-1	-15	8	-12	8
CCN(CC)c1ccc(/C=C2\C(=O)c3ccc(C(=O)O)cc3C2=O)cc1	-243	-2	-16	248*	36*	-5
CCCCn1nnnc1C1(C)CCC(=O)N1Cc1ccc(C)cc1 (stereo unspecified)	.	0	.	.	1	.
COCc1cc(=O)n2[nH]c(-c3ccccc3)cc2n1	79*	3	10	-4	-13	2
N#Cc1ccccc1NC(=O)Nc1ccc(Cl)cc1	8	4	-4	0	0	-4
CCCCCCc1cc2cc(S(=O)(=O)c3ccc(Cl)cc3)c(=O)oc2cc1O	-7	0	-9	44	14	-15
Brc1ccc(-c2cnc(-c3cccs3)o2)cc1	-34	-2	-7	7	89*	21
O=C(/C=C/[C@H]1O[C@@H](n2ccc(=O)[nH]c2=O)[C@H](O)[C@@H]1O)N[C@@H](Cc1ccccc1)C(=O)O	.	0	-1	.	6	.
O=C(N/N=C/c1ccc(-c2ccccc2Cl)o1)c1ccccc1	-12	0	2	0	-7	17
COc1ccccc1Nc1ccc(NC(=O)c2cccc([N+](=O)[O-])c2C)cc1	5	0	-6	0	8	.
CCN1C/C(=C\c2cccc([N+](=O)[O-])c2)C(=O)/C(=C/c2cccc([N+](=O)[O-])c2)C1	-9	56*	-24	-1	8	.
O=C(NC1CC1)C1CCCN1C(=O)NC1CCCCC1 (stereo unspecified)	5	1	3	-2	9	-4
COc1ccc(-c2coc3c(C(=O)NCc4ccc(C(F)(F)F)cc4)cccc23)c(C)c1	.	-1	-5	.	11	-11
SMILES	CRFR2-BP antag	iPSC survival up	Cardio protect	CRFR2-BP ag	SKN-1 inh	H9c2 TAG inh
N=c1n(Cc2ccc(Cl)cc2)c2ccccc2n1CC(O)COc1ccccc1 (stereo unspecified)	-106	-3	-22	5	-4	73*
CCCC(C)Sc1nc2c([nH]1)c(=S)n(C)c(=O)n2C (stereo unspecified)	-4	-2	12	-2	-5	1
O=C(Nc1nnc(C2=COCCO2)o1)c1ccc(Cl)cc1	-18	2	21	-2	7	.
Cc1cc(C(=O)N2CCC2(C)C(=O)O)c(C)o1 (stereo unspecified)	.	-2	1	.	20	5
Cc1ccc([C@@H]2C[C@H]3[C@@H](CN2S(=O)(=O)c2ccc(C)cc2)C(=O)C[C@@H](c2ccc(Cl)cc2)N3S(=O)(=O)c2ccccc2C)cc1	-2	2	-5	-1	4	21
O=C(OCCN1C(=O)c2ccccc2C1=O)c1cc(S(=O)(=O)N2CCOCC2)ccc1Cl	4	0	47	0	-13	-1
CSCCC(NC(=O)c1cccc(S(=O)(=O)N2CCN(C(C)=O)CC2)c1)c1nc2ccccc2[nH]1 (stereo unspecified)	-1	5	6	1	-3	-10
O=C(Nc1nccs1)c1ccc2ccccc2n1	-8	0	-11	1	57*	.
O=C(NCCOc1nc(N2CCCCC2)nc(N2CCOCC2)n1)Nc1ccccc1	-18	0	0	0	5	.
Cc1ccc2nc(-c3ccccc3)cc(C(=O)NNC(=O)c3csc(N4CCOCC4)n3)c2c1	-10	0	58*	-1	-6	6
Cc1ccc(S(=O)(=O)CC(=O)N2CC(C)OC(C)C2)cc1 (stereo unspecified)	-13	-1	4	0	6	-7
CSc1ccc(CNC(=O)C2(C)CCN2C(C)C)cc1 (stereo unspecified)	.	0	-6	.	15	-5
CC(=O)N1CCN(c2ccccc2NC(=O)COc2cc(C)ccc2C(C)C)CC1	-13	-2	66*	2	-18	.
COc1ccc(Br)cc1CN(C)CC(O)COc1ccc(Br)cc1 (stereo unspecified)	-13	0	-2	3	35*	.
CS(=O)(=O)c1sc(C#N)c2c1C(=O)CC(c1ccccc1)C2 (stereo unspecified)	21	2	-19	47	4	93*
CC(=O)Nc1cccc(-c2csc(C(C)(O)c3ccc(F)c(F)c3)n2)c1 (stereo unspecified)	.	5	-6	.	14	0
O=C(Nc1cccnc1)c1cc(-c2ccc3c(c2)OCO3)on1	-12	-2	-14	-1	39*	.
Cc1cc2c(cc1C)-c1nnnn1C(N1CCC(Cc3ccccc3)CC1)C(=O)N2 (stereo unspecified)	.	.	.	.	-1	.
COc1cc(C(=O)NC2CCN(C)CC2)ccc1Nc1ncc2c(n1)N(C1CCCC1)CCC(=O)N2C(C)C	-27	-7	-20	-3	-1	58*
COC(=O)[C@]1(C)N[C@H](CN(C)C(=O)Nc2ccc(C)cc2)[C@@H]2C(=O)N(C)C(=O)[C@@H]21	-17	-2	-3	-1	4	4
COc1cccc(C2/C(=C(\O)c3ccc4c(c3)OCCO4)C(=O)C(=O)N2Cc2cccnc2)c1 (stereo unspecified)	-9	0	3	1	10	.
Cc1ccc(NC(=O)COC(=O)CN2C(=O)NC3(CCCC3)C2=O)cc1S(=O)(=O)N(C)C	61*	1	2	2	6	-3

Screening data (PubChem BioAssay)
